Screens: PubChem, National Center for Advancing Translational Sciences (NCATS)
Tau fluor cs – counter-screen for tau fibril formation inhibitors; 280,000 tested, 0.93% active; tau K18 P301L Alexa594 fluorescence, heparin fibrillization; AID 1463; Potency, µM (top dose mostly 57.7 µM), inactives show top-dose activity change, negative = decrease; also: potency is read from the fitted curve at half-maximal effect; nearly all actives have a fitted effect of over 55% in size
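Human K18 P301L tau (15 uM unlabeled plus 0.24 uM Alexa 594-labeled, final) in 100 mM sodium acetate pH 7 was mixed with compound and 20 uM heparin and incubated 6 hr at 37 C.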
Tau fibril FP – blocks human tau fibril formation measured by polarization; K18 P301L tau heparin fibrillization, Alexa594 FP, 6 h; Potency, µM (doses to about 57.7 µM), for the others: top-dose activity, negative = inhibition, usual class: inhibitors; 280,000 tested, 0.39% active; also: potency is read from the fitted curve at half-maximal effect; nearly all actives have a fitted effect of over 55% in size
Target sequence (P10636 561-689 P618L limits assumed): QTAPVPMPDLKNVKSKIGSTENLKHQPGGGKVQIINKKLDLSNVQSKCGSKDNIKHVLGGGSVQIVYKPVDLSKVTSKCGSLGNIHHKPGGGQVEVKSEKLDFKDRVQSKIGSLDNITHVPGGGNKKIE
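FP of Alexa 594-tau after heparin (20 uM) induction. Substrate: human K18 P301L, 15 uM unlabeled, 0.24 uM labeled. Buffer 100 mM sodium acetate pH 7. 6 hr, 37 C.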
Tau fibril ThT – inhibitors of human tau fibril formation, thioflavin T binding; 270,000 tested, 2.1% active; AID 1460; P10636; recombinant tau K18 P301L (four-repeat tau fragment), heparin-induced fibrillization, ThT fluorescence; Potency, µM (top dose mostly 57.4 µM), inactives show at the top dose activity, negative = inhibition, hits mostly inhibitors; also: potency is read from the fitted curve at half-maximal effect; nearly all actives have a fitted effect of over 55% in size
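Heparin-induced fibrillization of the P301L-mutant K18 repeat-domain fragment of human tau was followed by ThT binding in quantitative high-throughput format.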
FBPA coupling cs – coupling enzyme interference in Giardia aldolase counter-screen | coupling enzyme system counterscreen, AmpLite Red fluorescence | activity change, negative = inhibition, % at 58.2 µM, hits read low | 290,000 tested, 0.67% active | AID 2472; in the data active = activity change below about -30%
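Compounds tested against the coupling enzymes alone at 57.5 uM final; readout was AmpLite Red fluorescence (525/598 nm) after 20 min at RT.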
KDM4E inh – JMJD2E (human) inhibition; B2RXH2; JMJD2E catalytic domain, FDH-coupled NADH fluorescence (FDH is formaldehyde dehydrogenase); Potency, µM (series often up to 57.1 µM), for the others: top-dose activity change, negative = inhibition, actives largely listed as inhibitors; 230,000 tested, 1.6% active; active = well fitted inhibition curve with a large enough effect, not every such curve was filed as active; inconclusive = small, poorly fitted or top-dose-only effect, or another doubt; inactive = no such curve, though single readings can be large or run the other way;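 also: potency is read from the fitted curve at half-maximal effect; 0% = wells with enzyme and -100% = buffer wells without enzyme; nearly all actives have a fitted effect of over 50% in size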
Target sequence (B2RXH2 1-337 limits assumed): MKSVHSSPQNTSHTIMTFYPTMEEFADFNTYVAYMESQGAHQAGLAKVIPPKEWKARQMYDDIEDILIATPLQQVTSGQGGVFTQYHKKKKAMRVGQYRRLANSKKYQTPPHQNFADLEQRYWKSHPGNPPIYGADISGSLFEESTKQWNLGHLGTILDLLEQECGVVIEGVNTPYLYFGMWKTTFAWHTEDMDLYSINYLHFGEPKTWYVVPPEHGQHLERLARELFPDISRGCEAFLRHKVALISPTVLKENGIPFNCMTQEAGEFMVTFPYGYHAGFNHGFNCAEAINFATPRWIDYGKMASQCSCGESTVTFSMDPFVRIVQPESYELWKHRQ
Sfp PPTase inh – blocks B. subtilis Sfp PPTase activity. Biochemical Sfp PPTase activity, qHTS. Potency, µM, for inactives: largest response in the series, negative = inhibition, actives largely listed as inhibitors. 310,000 tested, 3.5% active. Q9F4F7. AID 1490;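 also: the enzyme is Sfp with the accession as filed and its product quenches rhodamine fluorescence; potency is read from the fitted curve at half-maximal effect; 0% = enzyme reaction without inhibitor and -100% = no enzyme wells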
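Sfp 15 nM + cpd, 15 min RT; start w/ rhodamine-CoA 5 uM, BHQ-2-YbbR 12.5 uM (final); 50 mM Hepes pH 7.6, 10 mM MgCl2, 0.01% NP-40, 0.01% BSA; read 525/598 nm at 0 and 30 min.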
* marks the source's active call; other numbers are inactive results; ! = a repeat was not active; [ ] = another dose, or the depositor's remark. Rows were chosen to be rich in hits. Some 5.3% of all compounds tested hit in one or more screens of this group. Unless noted, calls follow the shape of the dose curve; as a rule, active = well fitted curve in the direction sought with a large enough effect; inconclusive = small, poorly fitted or top-dose-only effect, or another doubt; inactive = no such curve, though single readings can be large; an effect the other way counts as inactive or inconclusive. Unless noted, % is scaled to controls: 0 for no effect and ±100 for the full control effect.

What do the screens show for `S=c1[nH]nc(-c2ccncc2)n1Cc1ccco1`?
Tau fluor cs: -1%; Tau fibril FP: 2%; Tau fibril ThT: -4%; FBPA coupling cs: 2; KDM4E inh: -7%; Sfp PPTase inh: 14µM*

Results for C(=N\Nc1nc2ccccc2[nH]1)/c1c[nH]c2ccccc12 ?
Tau fluor cs: 16µM*[quencher]; Tau fibril FP: 10%; Tau fibril ThT: 13µM*; FBPA coupling cs: 0; KDM4E inh: -30%; Sfp PPTase inh: inconclusive

What do the screens show for `CC(C)[C@@H](OCc1ccccc1)[C@H](C)/C=N\OC[C@@H](O)[C@@H]1O[C@@H]2OC(C)(C)O[C@@H]2[C@H]1O`?
Tau fluor cs: -3%[11.6 µM]; Tau fibril FP: -5%[11.6 µM]; Tau fibril ThT: -8%[11.5 µM]; FBPA coupling cs: -1; Sfp PPTase inh: -2%

Results for O=C(c1ccccc1)c1ccc2nc(-c3ccco3)c(-c3ccco3)nc2c1 ?
Tau fluor cs: inconclusive; Tau fibril FP: inconclusive; Tau fibril ThT: 14µM*; FBPA coupling cs: -24; KDM4E inh: inconclusive; Sfp PPTase inh: 7.1µM*

What do the screens show for `Cc1cccc(CNc2ncnc3ccc(-c4cccc(NS(C)(=O)=O)c4)cc23)c1`?
Tau fluor cs: inconclusive; Tau fibril FP: 18µM*; Tau fibril ThT: inconclusive; FBPA coupling cs: -9; KDM4E inh: inconclusive; Sfp PPTase inh: 18%

How did CN(C)c1ccc(/C=C/c2cc[n+]([O-])cc2)cc1 do in these assays?
Tau fluor cs: -8%; Tau fibril FP: 3%; Tau fibril ThT: inconclusive; FBPA coupling cs: -2; KDM4E inh: -7%; Sfp PPTase inh: 0%

What do the screens show for `COc1ccc(NS(=O)(=O)c2cc(NC(=O)c3sccc3C)ccc2N2CCOCC2)cc1`?
Tau fluor cs: -29%; Tau fibril FP: 2%; Tau fibril ThT: -11%; FBPA coupling cs: -4; KDM4E inh: -10%; Sfp PPTase inh: 14%

Results for CNC(=O)NC(=S)NC(=O)c1ccccc1Cl ?
Tau fluor cs: 2%; Tau fibril FP: -2%; Tau fibril ThT: -8%; FBPA coupling cs: 0; KDM4E inh: 4%; Sfp PPTase inh: -26%

What do the screens show for `CCOC(c1cc(OC)cc([N+](=O)[O-])c1OC)C(C)C(OC)[C@@H](C)/C=C/CC(=O)OC` (some centres undefined)?
Tau fluor cs: -4%[11.6 µM]; Tau fibril FP: 1%[11.6 µM]; Tau fibril ThT: 4%[11.5 µM]; FBPA coupling cs: 1; Sfp PPTase inh: 3%

What do the screens show for `COc1cc(/C=c2/sc3nc(-c4ccccc4)c(-c4ccccc4)n3c2=O)cc(OC)c1OC`?
Tau fluor cs: -7%; Tau fibril FP: 0%; Tau fibril ThT: -18%; FBPA coupling cs: 0; KDM4E inh: -3%; Sfp PPTase inh: 17%

How did CCOc1c(Cl)cc(CNc2ccc(S(N)(=O)=O)cc2)cc1OC do in these assays?
Tau fluor cs: 9%; Tau fibril FP: -1%; Tau fibril ThT: 6%; FBPA coupling cs: 1; KDM4E inh: 3%; Sfp PPTase inh: 13%

Results for CC(=O)C1=C(O)C(=O)N(Cc2ccco2)C1c1ccc(F)cc1 (centres undefined) ?
Tau fluor cs: 0%; Tau fibril FP: -7%; Tau fibril ThT: -13%; FBPA coupling cs: -3; KDM4E inh: inconclusive; Sfp PPTase inh: 45µM*

Results for C[C@@H](CCc1ccc(O)cc1)NCCc1ccc(O)c(O)c1 ?
Tau fluor cs: -16%; Tau fibril FP: -5%; Tau fibril ThT: -20%; FBPA coupling cs: -5; KDM4E inh: 20µM*; Sfp PPTase inh: 56µM*!

What do the screens show for `Cc1ccccc1-c1noc(-c2ccccc2C(=O)NCc2ccco2)n1`?
Tau fluor cs: -2%; Tau fibril FP: -19%; Tau fibril ThT: -7%; FBPA coupling cs: 4; KDM4E inh: 5%; Sfp PPTase inh: 45µM*

What do the screens show for `COc1ccc(N2CCC(CNC(=S)Nc3cccc(OC)c3)C2)cc1` (centres undefined)?
Tau fluor cs: 11µM*[quencher]; Tau fibril FP: 13%; Tau fibril ThT: inconclusive; FBPA coupling cs: -4; KDM4E inh: -2%; Sfp PPTase inh: -9%

What do the screens show for `O=C1[C@@H]2[C@H]3[C@H](O)[C@H](O)C/C(=N/OCc4ccccc4)[C@@H]3CC[C@H]2C(=O)N1c1ccc(F)cc1F`?
Tau fluor cs: -5%[11.6 µM]; Tau fibril FP: 3%[11.6 µM]; Tau fibril ThT: -6%[11.5 µM]; FBPA coupling cs: 1; Sfp PPTase inh: 11%

How did Cc1nnc(SCC2=C(C(=O)O)N3C(=O)C(NC(=O)Cn4nc(C(F)F)cc4C)C3SC2)s1 (centres undefined) do in these assays?
Tau fluor cs: -3%; Tau fibril FP: -13%; Tau fibril ThT: inconclusive; FBPA coupling cs: 2; KDM4E inh: -8%; Sfp PPTase inh: 79µM*

What do the screens show for `Cc1cc(NC(=O)Nc2ccc(N(C)C)cc2)c2cc(F)cc(F)c2n1`?
Tau fluor cs: 7.9µM*[quencher]; Tau fibril FP: -6%; Tau fibril ThT: inconclusive; FBPA coupling cs: -1; KDM4E inh: inconclusive; Sfp PPTase inh: inconclusive

How did Cc1ccc(CCNC(=O)c2cc3ccccn3n2)cc1 do in these assays?
Tau fluor cs: -8%; Tau fibril FP: 1%; Tau fibril ThT: -17%

How did COc1ccc(CNCCC(c2ccccc2)c2ccc3c(c2)OCO3)cc1 (centres undefined) do in these assays?
Tau fluor cs: -4%; Tau fibril FP: -2%; Tau fibril ThT: -15%; FBPA coupling cs: -6; KDM4E inh: 1%; Sfp PPTase inh: 35µM*

Results for COc1ccc(OC)c(S(=O)(=O)NCc2ccc3c(c2)CCN3C(=O)c2cccc(C)c2)c1 ?
Tau fluor cs: -10%; Tau fibril FP: 8%; Tau fibril ThT: 1%

What do the screens show for `O=C(O)c1ccccc1OS(=O)(=O)O`?
FBPA coupling cs: 4; Sfp PPTase inh: 3%

How did Clc1ccc(-c2cn3nc4c(nc3n2)CCCC4)cc1 do in these assays?
Tau fluor cs: -17%; Tau fibril FP: -9%; Tau fibril ThT: inconclusive; FBPA coupling cs: -10; KDM4E inh: inconclusive; Sfp PPTase inh: inconclusive

What do the screens show for `O=C(Nc1ccc2c(c1)OCO2)c1ccc(N2CCCC2)c([N+](=O)[O-])c1`?
Tau fluor cs: inconclusive; Tau fibril FP: 17%; Tau fibril ThT: 13µM*; FBPA coupling cs: -4; KDM4E inh: 0%; Sfp PPTase inh: -3%

How did Oc1ccc(Br)cc1/C=N/n1c(C2CCCCC2)n[nH]c1=S do in these assays?
FBPA coupling cs: -3; Sfp PPTase inh: -2%

How did O=C(CN1C(=O)/C(=C2\SC(=S)N(C3CCS(=O)(=O)C3)C2=O)c2ccccc21)Nc1ccc(F)cc1 (centres undefined) do in these assays?
Tau fluor cs: inconclusive; Tau fibril FP: inconclusive; FBPA coupling cs: 3; KDM4E inh: -1%; Sfp PPTase inh: -24%
